Laboratory results published in PubChem BioAssay.
Potency and affinity values are given separately. Records with an inconclusive call do not appear. The source made the active and inactive calls. Unless noted, the rule behind the calls is not given here.

Key:
[1] = RMG-1 ovarian cancer cell viability loss – cherry-pick, dose response (AID 687029;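 active = signal drop whose fitted half-maximal concentration is at most twice the top valid dose, in every test run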;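 note: cells exposed to compound for 96 hours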)
[2] = IOSE-T80 viability loss, PAX8-independent line – cell-based, cherry-pick, selectivity assay for PAX8 inhibitor project, dose response (AID 687032;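 active = fitted half-maximal concentration for viability loss no higher than twice the top valid dose, in every repeat run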;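 note: cells exposed to compound for 96 h before reading; 0% = neutral control wells and -100% = 2 µM mitoxantrone kill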)
[3] = general cell-killing toxicity readout – plate reader, dry powder samples, cytotoxicity control for PAX8 inhibitor project, dose response (AID 743021)
[4] = IGROV1 cell killing – plate reader, dry powder samples, PAX8 inhibitor project, dose response (AID 743043);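 note: more negative means fewer viable cells or more cytotoxicity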
[5] = OVCAR-3 cell viability loss – plate reader, dry powder samples, PAX8 inhibitor project, dose response (AID 743044); conditions: max activity: at 35 µM, active compounds read low unless noted
[6] = toxicity toward immortalized ovarian surface epithelium – cell-based, plate reader, dry powder samples, cytotoxicity control for PAX8 inhibitor project, dose response (AID 743045);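 note: 0% = neutral control median and -100% = positive control median; more negative values mean more cell killing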
[7] = A2780 cell killing – plate reader, dry powder samples, cytotoxicity control, dose response (AID 743046);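 note: 0% = neutral control wells and -100% = cytotoxic reference compound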
[8] = OVCAR8 cell viability loss – plate reader, dry powder samples, PAX8 project, dose response (AID 743197)

Measured: max activity

O=C(C[C@H]1C[C@@H]2c3cc(NS(=O)(=O)c4ccc(F)cc4)ccc3O[C@@H]2[C@@H](CO)O1)NCc1ccc(Oc2ccccc2)cc1
inactive: [1] | [2] | [3] | [4] | [5] 26.4% | [6] | [7] | [8]

C[C@H]1CCCCO[C@@H](CN(C)Cc2ccc(Cl)c(Cl)c2)[C@@H](C)CN([C@@H](C)CO)C(=O)c2cc(NC(=O)Nc3ccc(C(F)(F)F)cc3)ccc2O1
inactive: [1] | [2] | [3] | [4] | [6]

C[C@H](CO)N1C[C@H](C)[C@@H](CN(C)C(=O)Nc2cccc3ccccc23)OCCCC[C@H](C)Oc2ccc(NC(=O)c3ccncc3)cc2C1=O
inactive: [1] | [2] | [3] | [4] | [5] -25.1% | [6] | [7] | [8]

C[C@@H]1CCCCO[C@H](CN(C)S(=O)(=O)c2ccc(Cl)cc2)[C@H](C)CN([C@@H](C)CO)C(=O)c2cc(N(C)C)ccc2O1
inactive: [1] | [2] | [3] | [4] | [5] 36.7% [at 16 µM, active compounds read low] | [6] | [7] | [8]

NC(=NCCCCCCN=C(N)/N=C(\N)Nc1ccc(Cl)cc1)/N=C(\N)Nc1ccc(Cl)cc1
inactive: [1] | [2] | [3] | [6]

COc1ccc(S(=O)(=O)N(C)C[C@H]2Oc3cc(C#CC4CCCC4)ccc3S(=O)(=O)N([C@@H](C)CO)C[C@@H]2C)cc1
inactive: [1] | [2] | [3] | [6]

C[C@@H]1CN([C@H](C)CO)C(=O)c2cc(NS(=O)(=O)c3ccc(Cl)cc3)ccc2O[C@@H](C)CCCCO[C@H]1CN(C)S(=O)(=O)c1ccc(Cl)cc1
inactive: [1] | [2] | [3] | [6]

CC(C)CC#Cc1ccc2c(c1)O[C@@H](CN(C)Cc1ccncc1)[C@H](C)CN([C@H](C)CO)S2(=O)=O
inactive: [1] | [2] | [3] | [4] | [7]

C[C@@H]1CN([C@@H](C)CO)S(=O)(=O)c2ccc(C#Cc3ccccc3F)cc2O[C@H]1CN(C)C(=O)c1ccc2c(c1)OCO2
inactive: [1] | [2] | [3] | [6]

O=C(Nc1ccccc1)N1C[C@@H]2N[C@H](C1)[C@@H]2c1ccc(/C=C/c2ccccc2)cc1
inactive: [1] | [2] | [3] | [4] | [6] | [8]

C[C@@H]1CN([C@H](C)CO)C(=O)c2cc(NS(=O)(=O)c3ccc(Cl)cc3)ccc2O[C@@H](C)CCCCO[C@@H]1CN(C)CC1CCCCC1
inactive: [1] | [2] | [3] | [6] | [7]

Cc1noc(C)c1S(=O)(=O)Nc1ccc2c(c1)CC(=O)N([C@@H](C)CO)C[C@@H](C)[C@H](CN(C)Cc1ccc(Cl)c(Cl)c1)O2
inactive: [1] | [2] | [3] | [6] | [7]

C[C@H]1CCCCO[C@H](CN(C)Cc2ccc(Cl)c(Cl)c2)[C@@H](C)CN([C@@H](C)CO)C(=O)c2cc(NC(=O)Nc3ccc(C(F)(F)F)cc3)ccc2O1
inactive: [1] | [2] | [3] | [6] | [7]

Cc1ccc(S(=O)(=O)Nc2ccc3c(c2)C(=O)N([C@@H](C)CO)C[C@H](C)[C@H](CN(C)Cc2ccc(C(F)(F)F)cc2)OCCCC[C@H](C)O3)cc1
inactive: [1] | [2] | [3] | [6] | [7]

C[C@@H]1CCCCO[C@@H](CN(C)Cc2ccc(Cl)c(Cl)c2)[C@H](C)CN([C@@H](C)CO)C(=O)c2cc(NC(=O)Nc3ccc(C(F)(F)F)cc3)ccc2O1
inactive: [1] | [2] | [3] | [4] | [6] | [7] | [8]

Cc1ccc(S(=O)(=O)Nc2ccc3c(c2)C(=O)N([C@H](C)CO)C[C@@H](C)[C@@H](CN(C)CC2CCCCC2)OCCCC[C@@H](C)O3)cc1
inactive: [1] | [2] | [3] | [6]

C[C@H](CO)N1C[C@H](C)[C@@H](CN(C)S(=O)(=O)c2ccccc2)OCCCC[C@H](C)Oc2ccc(NS(=O)(=O)c3ccc(Cl)cc3)cc2C1=O
inactive: [1] | [2] | [3] | [4] | [6] | [8]
